Measurements as given in PubChem BioAssay AID778 (Sanford-Burnham Center for Chemical Genomics, 2007).
In all, about 96,000 compounds went through this assay and about 20,000 (21%) were called active. A selection follows. Values without a mark were called inactive.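 How the source made its calls: active means CYP2C19 inhibition above a set limit at 5 µM in the primary screen (cut at about 50% in these data); inactive means the rest.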

Molecular target: Cytochrome P450 2C19 (Homo sapiens) (UniProt P33261)
Experiment: blockers of cytochrome P450 2C19 activity – biochemical, luminescence, ADME assay, primary screen (AID 778);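 further: plate controls were negative control wells for no effect and 2.5 mM tranylcypromine positive control for full effect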
Conditions: CYP2C19 Supersomes, luciferin-H EGE luminescence, 30 min; at 5 µM; hits give high values

Sequence of Cytochrome P450 2C19 (Homo sapiens) (P33261 whole entry, looked up): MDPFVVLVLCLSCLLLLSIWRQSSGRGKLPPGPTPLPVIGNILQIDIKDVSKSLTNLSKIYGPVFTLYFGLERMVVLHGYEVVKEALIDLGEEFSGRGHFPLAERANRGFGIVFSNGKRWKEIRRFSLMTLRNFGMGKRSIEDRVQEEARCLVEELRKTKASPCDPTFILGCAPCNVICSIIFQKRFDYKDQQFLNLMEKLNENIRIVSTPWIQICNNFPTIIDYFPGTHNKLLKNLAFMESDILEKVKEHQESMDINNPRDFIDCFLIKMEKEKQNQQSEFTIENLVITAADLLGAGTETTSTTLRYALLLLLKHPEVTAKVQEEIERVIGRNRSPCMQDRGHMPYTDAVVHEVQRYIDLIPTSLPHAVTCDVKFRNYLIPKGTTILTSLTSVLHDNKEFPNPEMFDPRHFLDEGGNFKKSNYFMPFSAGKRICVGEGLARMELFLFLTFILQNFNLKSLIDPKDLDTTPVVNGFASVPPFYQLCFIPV

SMILES	inhibition
COC(=O)[C@H](C(C)C)n1c(C)c(C(C)=O)c(C(C)=O)c1C	6.6%
O=C(Nc1cccn(Cc2c(Cl)cccc2Cl)c1=O)c1ccc(Cl)cc1	79.9% (active)
Cc1nc2ccccc2c2oc(C(=O)NCCCN3CCC(C)CC3)cc12	-6.7%
O=C(O)C1CC=C(Cl)CC1C(=O)NCc1ccccc1 (stereo not given)	2.3%
FC(F)(F)c1cc(C(F)(F)F)c2ccc(N3CCN(c4ccccc4)CC3)nc2n1	-3.4%
Cc1nnc(SCC(=O)NC2CCCC2)s1	19.1%
COc1ccc(NC(=O)CSc2nc(NS(=O)(=O)c3ccc(C)cc3)cc(=O)[nH]2)cc1	85.4% (active)
O=C(Nc1cccc(OCC(=O)N2CCOCC2)c1)C1CCCCC1	-9.5%
CCOC(=O)c1c(NC(=O)CCCN2CCOCC2)sc2c1CC(C)(C)OC2	9.3%
O=S(=O)(/C=C/c1ccccc1)NCCc1ccccn1	53.8% (active)
CCSc1nnc(-c2cc3c(s2)-c2ccccc2CC3)o1	-5.2%
Cc1ccc(NS(=O)(=O)c2c(C)[nH]c(=O)[nH]c2=O)cc1C	1.6%
CCOC(=O)N1CCN(C(=O)CN(C2CCCCC2)S(C)(=O)=O)CC1	-5.6%
Cc1ccc(-c2cc(C(=O)Nc3nn[nH]n3)c3ccccc3n2)c(C)c1	-11%
CCOC(=O)N1CCN(C(=O)c2ccc3c(c2)N(Cc2ccc(C)cc2)CCS3)CC1	30%
COC(=O)c1ccc(OC(=O)c2nn(C)cc2Cl)c(OC)c1	67.9% (active)
Cc1ccc(OC(=O)c2cc3ccccc3o2)cc1	-12.8%
CCn1cc(C(=O)N/N=C(/C)c2ccc(F)cc2)c(=O)c2cc(F)c(N3CCCC3)cc21	39.5%
COc1cc(/C=N/NC(=O)Nc2ccccc2)ccc1OCCOc1ccccc1C	4.8%
CCN1C(=O)C(CC(=O)Nc2cc(C)ccc2C)SC1=Nc1ccc(S(N)(=O)=O)cc1 (stereo not given)	17.6%
Cc1ccc(C(c2sc3nc(C)nn3c2O)N2CCN(c3ccc(F)cc3)CC2)cc1 (stereo not given)	42.9%
COc1cccc(-n2c(SCC(=O)NC3CCCCC3)nc3n[nH]c(C)c3c2=N)c1	50.9% (active)
N=c1oc2ccccc2cc1C(=O)N/N=C/c1ccccc1	31.7%
CC(Oc1ccc(-c2ccccc2)c(F)c1)c1ccn(S(=O)(=O)c2cccc3ccccc23)n1 (stereo not given)	25%

SMILES	inhibition
CCN(CC)CCn1c(=S)[nH]c2ncccc2c1=O	-16.9%
COCCNC(=O)c1onc(CSc2cccc(C)c2)c1C(=O)O	39.1%
Cc1ccc(SC(=O)COc2ccc(C)c(C)c2)cc1	1.6%
Cc1ccc(Cc2nc(-c3cccc(C)c3)no2)cc1	2.2%
CCc1ccccc1NC(=O)/C(=C/c1ccccc1)c1ccccc1	28.8%
COCc1nnc(NC(=O)CS(=O)(=O)Cc2ccccc2)s1	1.9%
O=C(CSC1=NCCS1)Nc1nc(-c2ccccc2)cs1	22%
COC(=O)c1ccccc1Sc1c(/C=N/OCc2ccc(Cl)cc2)c(C(F)(F)F)nn1C	72.6% (active)
O=C(NCc1cccnc1)c1ccc(CS(=O)(=O)c2ccc(Br)cc2)o1	100% (active)
COc1ccc(/C=C(\NC(=O)c2ccc(OC)c(OC)c2)C(=O)NCCc2c[nH]c3ccccc23)cc1	35.2%
Cc1nc(SCC(=O)N2CCc3ccccc3C2)c2c(C)c(C)sc2n1	20%
COC(=O)c1ccc(C2C3=C(Nc4nnnn42)c2ccccc2OC3)cc1 (stereo not given)	98.9% (active)
O=C(NCCc1ccccn1)c1ccc(COc2ccccc2)o1	5.8%
COc1ccc(C(=O)n2nc(-c3ccc(C)cc3)nc2N)cc1OC	-2.6%
CCOc1ccc(NC(=O)CCS(=O)(=O)c2ccc3c(c2)CCCN3C(=O)CC)cc1	3.3%
Cc1ccc(-n2nc3c(c2NC(=O)CCC2CCCCC2)CS(=O)C3)cc1 (stereo not given)	80.4% (active)
CC(C)CCSc1ncnc2c1oc1nc3c(cc12)COC(C)(C)C3	-1.7%
CC1CCCC(C)N1C(=O)CN1CCN(c2nc(-c3ccc(F)cc3)cs2)CC1 (stereo not given)	7.4%
CC(C)C(=O)N1CCN(c2nc(-c3ccccc3)c3c(c2C#N)CC(C)(C)OC3)CC1	95.4% (active)
COc1ccc(Nc2nc(Cl)nc(NCc3ccco3)n2)cc1	4%
COc1ccccc1NC(=O)CSc1nnc(-c2ccoc2C)n1CCc1ccccc1	59.8% (active)
CCOc1ccc(Nc2nc(Cc3nnc(SCC(=O)c4ccc(C)cc4)o3)cs2)cc1	46.9%
COc1cccc(N2CCN(C3CC(=O)N(c4ccc(Cl)cc4)C3=O)CC2)c1 (stereo not given)	-17.1%
CCCCCCNCCn1cnc2c(N)ncnc21	-9.3%

SMILES	inhibition
Cc1c(C(=O)OC(C)C)sc(NC(=O)c2cccnc2)c1C#N	1.5%
Cc1cc(C)cc(NC(=O)C2CCN(c3nc(C)cc(C)n3)CC2)c1	-2.3%
CCOC(=O)c1cc(NC(=O)c2ccc(Cl)cc2)c(=O)oc1-c1ccccc1	6.8%
CSCCC(C(=O)NC1=NCCS1)N1C(=O)c2ccccc2C1=O (stereo not given)	17.5%
Cc1c(C(=O)NCC2CCCO2)sc2nc(-c3ccccc3)cn12 (stereo not given)	27.4%
CC1Cc2ccccc2N1C(=O)CSc1nnc(-c2ccc(S(=O)(=O)N3CCCCC3)cc2)o1 (stereo not given)	12.5%
Cc1ccc(C(C(=O)NC2CCCC2)N(Cc2ccco2)C(=O)CCC(=O)Nc2ccccn2)cc1 (stereo not given)	10.6%
CN(C)/C=C1\C=C(c2ccccc2)OC1=O	-5.7%
CCN1CCN(Cc2c(O)ccc3c(=O)c(-c4ccc(OC)c(OC)c4)c(C(F)(F)F)oc23)CC1	12%
Cc1ccc(S(=O)(=O)N(CC(=O)NCCSC2CCCCC2)c2ccccc2F)cc1	-4.4%
CC(=O)N(CC1CCCO1)C1(C(=O)NC2CCCC2)CCCCC1 (stereo not given)	3.8%
Cc1cc(C)cc(OCC(=O)Nc2nc3ccc([N+](=O)[O-])cc3s2)c1	19.6%
C/C(Cl)=C\Cn1c(Nc2cccc(C)c2)nc2c1c(=O)n(C)c(=O)n2C	-5.6%
O=C(CCCN1C(=O)CSc2ncccc21)N1CCN(c2cccc(C(F)(F)F)c2)CC1	34%
CCOC(=O)c1c(C)c(C(=O)NCCc2ccc(S(N)(=O)=O)cc2)c(C)n1CC	1.4%
CCOC(=O)c1cc2cc(-c3c(C(=O)OCC)oc4cc(O)cc(O)c4c3=O)ccc2o1	69.8% (active)
O=C(CN1CCN(C2CCCCC2)CC1)Nc1ccccc1N1CCCCC1	1.2%
COC(=O)C(C(=O)Nc1cccc(C)n1)C1CCCCCC1 (stereo not given)	80.7% (active)
O=C(C1CCCO1)N(Cc1ccccc1)c1ccccc1 (stereo not given)	0%
CCCCSc1nnc(-c2ccc(NC(=O)CC)cc2)n1C	21.4%
Nc1nonc1-c1nc2ccccc2n1Cc1ccc(F)cc1	44.1%
CCOC(=O)C1=C(C)N=c2s/c(=C\C(=O)OC)c(=O)n2C1c1ccc(OC)cc1 (stereo not given)	67.5% (active)
CC(=O)NS(=O)(=O)c1ccccc1	4.6%
O=C(CCNS(=O)(=O)c1ccccc1C(F)(F)F)NCc1ccc2c(c1)OCO2	84.6% (active)

SMILES	inhibition
CC(c1ccco1)N(C(=O)COc1ccccc1[N+](=O)[O-])c1ccccn1 (stereo not given)	40.5%
COc1ccc(C(=O)Nc2ncc3c(n2)-c2ccccc2CC3)cc1	5.2%
Cc1cc(C)c2c3c(sc2n1)C(c1ccccc1)C(C#N)=C(N)O3 (stereo not given)	-7.9%
N#CC1=C(SCc2ccc(C#N)cc2)N=C(N)C(c2nc(-c3ccccc3)cs2)C12CCCCC2 (stereo not given)	92.9% (active)
CNC(=O)c1csc(-c2ccccc2)n1	23.7%
Cc1noc(C)c1C(=O)Nc1ccccn1	14.4%
O=C(CSCc1ccc(Cl)cc1)N1CCCCC1	76.3% (active)
O=C(O)/C=C/C(=O)Nc1ccc(F)cc1F	5.3%
Cc1cc(=O)[nH]c(SCC(=O)N2c3ccccc3CC2C)n1 (stereo not given)	1.8%
Cc1ccc(-c2nc3ccccc3[nH]2)cc1N	47%
COc1ccccc1OCc1nc2ccccc2s1	97.6% (active)
CCOCCN(C=O)c1cccc(OC)c1	26.6%
COc1ccc2nc(N3CCCC(O)C3)c(C#N)cc2c1 (stereo not given)	42.8%
CC(C)CNC(=O)COC(=O)/C=C/c1ccccc1[N+](=O)[O-]	2.4%
Cc1cccc(-n2c(N)c(C(=O)N3CCN(C)CC3)sc2=S)c1	6.5%
CCOc1ccccc1NC(=O)C12CC3CC(C1)CC(c1ccc(C)cc1)(C3)C2	51.9% (active)
COc1ccc(NC(=O)Cn2nnc(C(=O)NCCc3ccc(OC)c(OC)c3)c2N)cc1	4.1%
O=C(Nc1cccc(Cl)c1)Nc1nnc(-c2ccccc2)o1	12.7%
COc1ccccc1NC1=NC(c2ccc(Cl)cc2)N=C(N)N1 (stereo not given)	92.6% (active)
c1ccc(CCC2=NCCn3cccc32)cc1	10.1%
CCOC(=O)N1CCC(NC(=O)Cc2cn(C)c3ccccc23)CC1	-8.8%
COc1ccc(OC)c(C2N(c3ccccn3)C(=O)C3CCCN32)c1 (stereo not given)	-2.4%
Cn1c(/C(C#N)=C2/CCCCCN2)nc2ccccc21	47.6%
